We go through 40 molecules from PubChem BioAssay (NCATS).

Inconclusive results are not listed. Values without a mark were called inactive. The source made the active and inactive calls. The call rests on the fitted dose curve; in most records, active means well fitted cell-killing curve with a large enough effect; inconclusive means small, poorly fitted or top-dose-only effect, or effect the other way; inactive means no such curve, though single readings can be large or run the other way.
Potency means the concentration at half of the fitted maximal effect.

A short description of this experiment: Quantitative High-Throughput drug screen in 47 multiple myeloma cell lines against the NCATS MIPE library collection: OCIMY5_PLB cell viability assay (AID 1918988). Further: nearly all actives have a fitted effect of over 65% in size. The following applies: OCI-MY5 myeloma viability, ATP luminescence, 48 h; series mostly up to 45.8 µM. The source says: PI: Beverly A. Mock Ph.D.
Laboratory of Cancer Biology and Genetics,
Center for Cancer Research, National Cancer Institute,
National Institute of Health, Bethesda, Maryland
Drug resistance and disease progression are common in multiple myeloma (MM) patients, underscoring the need for new therapeutic combinations. […] We hypothesized that effective combinations would reduce MYC expression and enhance p16 activity. […] These preclinical data identify potentially useful drug combinations for evaluation in drug-resistant MM and reveal potential mechanisms of combined drug sensitivity.
Described herein is the primary MIPE qHTS used to cherrypick compounds. Validated compounds were then further tested for potential synergistic activiy.
[1] Peat TJ, Gaikwad SM, Dubois W, Gyabaah-Kessie N, Zhang S, Gorjifard S, Phyo Z, Andres M, Hughitt VK, Simpson RM, Miller MA, Girvin AT, Taylor A, Williams D, D'Antonio N, Zhang Y, Rajagopalan A, Flietner E, Wilson K, Zhang X, Shinn P, Klumpp-Thomas C, McKnight C, Itkin Z, Chen L, Kazandijian D, Zhang J, Michalowski AM, Simmons JK, Keats J, Thomas CJ, Mock BA. Drug combinations identified by high-throughput screening promote cell cycle transition and upregulate Smad pathways in myeloma. Cancer Lett. 2023 Aug 1;568:216284. doi: 10.1016/j.canlet.2023.216284. Epub 2023 Jun 24. PMID: 37356470; PMCID: PMC10408729.
SEQUENCE No. (e.g., 1, 2, 3, etc.); […] (e.g., Cells, Incubation, Reagent, etc.); VALUE and DESCRIPTION.
1; Cells; 5 uL; white, solid bottom 1536-well Greiner assay plate.
2; Compounds; 23 nL; Kalypsis pin tool (Wako USA) equipped with a 1536-well pin head to transfer to the assay plates.
3; Incubation; 48 hours; 37C incubation.
4; Reagent;5uL; CellTiter Glo (Promega).
5; Detector; 425V; Luminescence; Viewlux PerkinElmer.
NOTES (numbers refer to Sequence numbers above)
1. The cell-based screening methods employed in this study were like those previously published. Briefly, the corresponding myeloma cell lines were screened in 1,536-well plates with 500 cells, 5-uL per well for inhibition of cell viability (assessed by measuring ATP levels with CellTiterGlo).
2. NCATS MIPE 4.0 library of approved and investigational drugs were added using the Kalypsis pin tool. Wells treated with DMSO only for 100% viability and media only for 0% viability were used as controls.
3. The assay plates were covered and incubated for 48 hours in a 37C, 5% CO2 incubator with controlled humidity.
4. After 48 hours, CellTilter-GloTM luminescent substrate mix (Promega) reagent was added to the assay plate and plates we incubated for 5 min at room temperature.
5. Signal was measured as median relative luminescence units on a ViewLux (PerkinElmer) multiplate reader.
[1] Heske CM, Davis MI, Baumgart JT, Wilson K, Gormally MV, Chen L, Zhang X, Ceribelli M, Duveau DY, Guha R, Ferrer M, Arnaldez FI, Ji J, Tran HL, Zhang Y, Mendoza A, Helman LJ, Thomas CJ. Matrix Screen Identifies Synergistic Combination of PARP Inhibitors and Nicotinamide Phosphoribosyltransferase (NAMPT) Inhibitors in Ewing Sarcoma. Clin Cancer Res. 2017 Dec 1;23(23):7301-7311. doi: 10.1158/1078-0432.CCR-17-1121. Epub 2017 Sep 12. PMID: 28899971; PMCID: PMC6636827.
Turning to `CNC(=O)Nc1ccc(-c2nc(N3CC4CCC(C3)O4)c3cnn(C4CCC5(CC4)OCCO5)c3n2)cc1`, the Potency was 833 nM (active).

Take `CCC[C@H]1C[C@H](C(=O)N[C@@H]([C@@H]2O[C@@H](SC)[C@@H](O)[C@@H](O)[C@@H]2O)[C@H](C)Cl)N(C)C1`: the Potency result was “inactive”.

In the case of `CCCCCCCCCCCCCCCC(=O)OC[C@@H](NC(=O)C(Cl)Cl)[C@H](O)c1ccc([N+](=O)[O-])cc1`, the Potency entry is “inactive”.

Consider `COc1ccc(Nc2cc(-c3cnc(N)nc3)nc(N3CCOCC3)n2)cn1`, for which the Potency is 11800 nM (active).

Regarding `COC1=C2C[C@@H](C)C[C@H](OC)[C@@H](O)[C@@H](C)C=C(C)[C@H](OC(N)=O)[C@@H](OC)C=CC=C(C)C(=O)NC(=CC1=O)C2=O`, the Potency was 37.2 nM (active).

Take `CC(C)Oc1ccc(C(=O)N[C@H](CNC(=O)CN(C)C)Cc2ccc(-c3cn4cccc([C@H](C)O)c4n3)cc2)cc1Cl`: the Potency was 418 nM (active).

Consider `CN[C@H](CC(C)C)C(=O)N[C@H]1C(=O)N[C@@H](CC(N)=O)C(=O)N[C@@H]2C(=O)N[C@H]3C(=O)N[C@H](C(=O)N[C@H](C(=O)O)c4cc(O)cc(O)c4-c4cc3ccc4O)[C@H](O)c3ccc(c(Cl)c3)Oc3cc2cc(c3O[C@@H]2O[C@H](CO)[C@@H](O)[C@H](O)[C@@H]2O[C@H]2C[C@](C)(N)[C@H](O)[C@H](C)O2)Oc2ccc(cc2Cl)[C@H]1O`, for which the Potency result was “inactive”.

As to `C=C[C@@H]1CN2CCC1C[C@H]2[C@H](O)c1ccnc2ccc(OC)cc12` (stereo not given in full), the Potency was 18700 nM (active).

As for `CC(C)(C)c1nc2c3cc[nH]c(=O)c3c3cc(F)ccc3c2[nH]1`, the Potency is 1870 nM (active).

On to `C#Cc1cccc(Nc2ncnc3cc(OCCOC)c(OCCO)cc23)c1`, for which the Potency is 3320 nM (active).

Consider `C=C(C)[C@@H]1CC[C@]2(C)CC[C@]3(C)[C@H](CC[C@@H]4[C@@]5(C)CC[C@H](O)C(C)(C)[C@H]5CC[C@]43C)[C@@H]12`, for which the Potency result is “inactive”.

As to `CC(C)[C@H](CO)Nc1nc(Nc2cccc(Cl)c2)c2ncn(C(C)C)c2n1`, the Potency is 18700 nM (active).

For `CC(C)N1[N]C(=C2C=c3cc(O)ccc3=N2)c2c(N)ncnc21`, the Potency was 1180 nM (active).

Take `NC(=NCCCCCCN=C(N)N=C(N)Nc1ccc(Cl)cc1)N=C(N)Nc1ccc(Cl)cc1`: the Potency is 8330 nM (active).

In the case of `COC(=O)C1C2CC3c4[nH]c5cc(OC)ccc5c4CCN3CC2CC(OC(=O)c2cc(OC)c(OC)c(OC)c2)C1OC` (stereo not given), the Potency was 16600 nM (active).

Take `O=C(O)c1ccc(Nc2ncc3c(n2)-c2ccc(Cl)cc2C(c2c(F)cccc2F)=NC3)cc1`: the Potency is 332 nM (active).

As to `CC(C)(C)[N+]([O-])=Cc1ccc(S(=O)(=O)O)cc1S(=O)(=O)O`, the Potency result was “inactive”.

Take `Cc1cnc(Nc2ccc(N3CCN(C)CC3)cc2)nc1Nc1cccc(S(=O)(=O)NC(C)(C)C)c1`: the Potency was 1480 nM (active).

On to `CC(C)c1cc(C(C)C)c(CC(=O)NS(=O)(=O)Oc2c(C(C)C)cccc2C(C)C)c(C(C)C)c1`, for which the Potency is 33200 nM (active).

On to `C[C@H]1COc2c(N3CCN(C)CC3)c(F)cc3c(=O)c(C(=O)O)cn1c23`, for which the Potency result was “inactive”.

On to `O=C(O)C[C@H](O)C[C@H](O)C=Cc1c(C2CC2)nc2ccccc2c1-c1ccc(F)cc1`, for which the Potency is 20900 nM (active).

`C[C@]12CC[C@@H]3c4ccc(O)cc4CC[C@H]3[C@H]1CC[C@H]2O`: the Potency was 9350 nM (active).

`O=C1NC(=O)[C@@H](c2cn3c4c(cccc24)CCC3)[C@H]1c1c[nH]c2ccccc12`: the Potency was 132 nM (active).

On to `CC(=O)N1CCN(c2ccc(OCc3nn(C)c(C)c3-c3cccc4c(CCCOc5cccc6ccccc56)c(C(=O)O)n(Cc5cccnc5)c34)cc2)CC1`, for which the Potency was 118 nM (active).

As for `CC(C=CC(=O)NO)=C[C@@H](C)C(=O)c1ccc(N(C)C)cc1`, the Potency was 166 nM (active).

`COc1cccc2c1C(=O)c1c(O)c3c(c(O)c1C2=O)C[C@@](O)(C(=O)CO)C[C@@H]3O[C@H]1C[C@H](N)[C@H](OC2CCCCO2)[C@H](C)O1` (stereo not given in full): the Potency is 2090 nM (active).

In the case of `C=C(C)[C@@H]1CC[C@]2(C(=O)O)CC[C@]3(C)[C@H](CC[C@@H]4[C@@]5(C)CC[C@H](O)C(C)(C)[C@@H]5CC[C@]43C)[C@@H]12`, the Potency is 5900 nM (active).

`C[C@@H]1[C@H](C)CC[C@]2(C(=O)O)CC[C@]3(C)C(=CC[C@@H]4[C@@]5(C)C[C@@H](O)[C@H](O)[C@@](C)(CO)[C@H]5CC[C@]43C)[C@@H]12`: the Potency entry is “inactive”.

As to `COc1ccc(C[C@@H](C)[C@@H](C)Cc2ccc(OC)c(OC)c2)cc1OC`, the Potency was 469 nM (active).

On to `COc1cc2c(cc1O)CCC1C2CC[C@@]2(C)C1CC[C@@H]2O` (stereo not given in full), for which the Potency was 1180 nM (active).

For the molecule `COc1ccc(S(=O)(=O)Nc2cc(-c3c(O)ccc4ccccc34)c(O)c3ccccc23)cc1`, the Potency is 20900 nM (active).

For `CCNC(=O)Nc1ccc(-c2nc3c(c(N4CCOC[C@H]4C)n2)CCN(C2COC2)C3)cc1`, the Potency is 1660 nM (active).

For `CC(C=CC1=C(C)CCCC1(C)C)=CC=CC(C)=CC(=O)Nc1ccc(O)cc1`, the Potency is 9590 nM (active).

With `CC(C(C)N1CC(=O)NC(=O)C1)N1CC(=O)NC(=O)C1` (stereo not given), the Potency was 469 nM (active).

For `CC(C)(C)[C@H](NC(=O)c1ccc(N)c(Cl)c1)C(=O)N1CCC[C@@H]1C(=O)N[C@H](C#N)CC(=O)O`, the viability, % of control is 135% [at 3.51 µM].

As for `C=C1C(=O)O[C@H]2[C@@H]1CCC(C)=CCC[C@@]1(C)O[C@@H]21`, the Potency is 4180 nM (active).

As to `C[C@](Cc1c[nH]c2ccccc12)(NC(=O)OC1C2CC3CC(C2)CC1C3)C(=O)NC[C@H](NC(=O)CCC(=O)O)c1ccccc1` (stereo not given in full), the Potency entry is “inactive”.

In the case of `CC(=O)ON=C1C(c2c(O)[nH]c3cc(Br)ccc23)=Nc2ccccc21`, the Potency was 9350 nM (active).

Regarding `CN1[C@H]2CC(OC(=O)[C@@H](CO)c3ccccc3)C[C@H]1[C@H]1O[C@H]12` (stereo not given in full), the Potency entry was “inactive”.

For `CCCNC(=O)[C@H]1O[C@H]1C(=O)N[C@H](C(=O)N1CCC[C@@H]1C(=O)OC)C(C)CC` (stereo not given in full), the Potency is 2640 nM (active).
